# “And” between values parts separate entries of the source, which are not always exact repeats. Identical values can stand only once. Compounds without any hit were thinned out: in the full panel of roughly 83,000, 20% have a hit.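 48-hour exposure, single concentration, 96-well plates; percent growth endpoint where 0 means no net growth. Active: below 10.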 The source made the active and inactive calls. Where a SMILES comes first, the peptide text is derived from it. [ ]: non-standard residue; d: D form. ξ: configuration not given here. ξV = CC(C)C(N)C(=O)O
# Columns and labels:
# Test in all cases: NCI-60 one-dose screen, 48 h (100 = growth as untreated, 0 = no growth, -100 = all killed)
# [1] = tested on: HCT-15 colon
# [2] = tested on: HT29 colon
# [3] = tested on: SNB-75 CNS
# [4] = tested on: SNB-19 CNS
# [5] = tested on: U251 CNS; conditions: 10 µM unless noted
# [6] = tested on: PC-3 prostate
# [7] = tested on: SK-MEL-5 melanoma
# [8] = tested on: LOX IMVI melanoma; conditions: 10 µM unless noted
# [9] = tested on: SK-MEL-28 melanoma
# [10] = tested on: UACC-62 melanoma; conditions: 10 µM
Compound,growth ([1]; 10 µM),growth ([2]; 10 µM),growth ([3]; 10 µM),growth ([4]; 10 µM),growth [5],growth ([6]; 10 µM),growth ([7]; 10 µM unless noted),growth [8],growth ([9]; 10 µM),growth [10],growth ([1]; 100 µM),growth ([2]; 100 µM),growth ([3]; 100 µM),growth ([4]; 100 µM),growth ([6]; 100 µM),growth ([7]; 10 µM),growth ([7]; 100 µM),growth ([9]; 100 µM)
O=C(/C=C/c1ccccn1)c1ccccc1,-8.15% (active),-67.2% (active),66.2% (inactive),61.8% (inactive),-31.4% (active),69.3% (inactive),74.7% (inactive),-31.2% (active),100% (inactive),–,–,–,–,–,–,–,–,–
CC(=O)OCC(OC(C)=O)C(OC(C)=O)C(OC(C)=O)C(OC(C)=O)C(/C=N/Nc1ccccc1)=N/Nc1ccccc1 (stereo not given),59.5% (inactive),56.1% (inactive),87.4% (inactive),88.9% (inactive),72.5% (inactive),55.9% (inactive),91.9% (inactive),36.8% (inactive),101% (inactive),–,–,–,–,–,–,–,–,–
CCN1/C(=C/C=C/C=C/c2sc3ccccc3[n+]2CC)Sc2ccccc21,-20.9% (active),-66.1% (active),-45.6% (active),-5.19% (active),-6.94% (active),7.09% (active),-95.4% (active),-57.5% (active),-56.6% (active),-74.6% (active),–,–,–,–,–,–,–,–
O=c1ccn(C2CC(O)C(COC(c3ccccc3)(c3ccccc3)c3ccccc3)O2)c(=O)[nH]1 (stereo not given),88.9% (inactive),86% (inactive),83.2% (inactive),98.2% (inactive),55.5% [100 µM] (inactive),59.5% (inactive),–,79.2% (inactive),118% (inactive),–,33.4% (inactive),33.1% (inactive),57.8% (inactive),69.8% (inactive),15% (inactive),93.3% (inactive),32.2% (inactive),45.6% (inactive)
CCCCCCCCCCCCCCCCCCOCC(COP(=O)([O-])OCC[N+](C)(C)C)OC (stereo not given),61% (inactive),37.7% (inactive),84.4% (inactive),80.8% (inactive),72.4% (inactive),29.5% (inactive),62.5% (inactive),84.6% (inactive),–,–,–,–,–,–,–,–,–,–
O=C(O)COc1ccc(OCC(=O)O)cc1,71.7% (inactive),5.13% (active),-11.9% (active),8.27% (active),-0.509% (active),31% (inactive),2.69% (active),-64.4% (active),53.2% (inactive),-3.08% (active),–,–,–,–,–,–,–,–
Cc1cc(O)c(C(C)C)cc1Cl,106% (inactive),103% (inactive),93.2% (inactive),103% (inactive),101% (inactive),101% (inactive),103% (inactive),98.3% (inactive),105% (inactive),–,–,–,–,–,–,–,–,–
CN(C)C(=S)SC(=S)N(C)C,87.5% (inactive) and 95.5% (inactive),82.2% (inactive) and 59.8% (inactive),97.2% (inactive) and 89.7% (inactive),98.7% (inactive) and 109% (inactive),96.1% (inactive) and 97.1% (inactive),93.1% (inactive) and 89.6% (inactive),92.9% (inactive) and 99% (inactive),99.8% (inactive) and 90.9% (inactive),105% (inactive) and 104% (inactive),92.1% (inactive) and 103% (inactive),–,–,–,–,–,–,–,–
CCCCCCCCCCCCSC(=NC)NC,-25.5% (active) and -28.8% (active),0.0905% (active) and 2.56% (active),74.8% (inactive) and 82.3% (inactive),42.6% (inactive) and 91.6% (inactive),8.04% (active) and 34.5% (inactive),42% (inactive) and 67.3% (inactive),-5.79% (active) and 69.5% (inactive),-39.5% (active) and 26.8% (inactive),26.8% (inactive) and 68.5% (inactive),–,–,–,–,–,–,–,–,–
CCCCCCCCCCSC(=N)N,-4.11% (active),-27.7% (active),80.7% (inactive),66.8% (inactive),5.37% (active),59% (inactive),50.7% (inactive),47.8% (inactive),89.3% (inactive),-35% (active),–,–,–,–,–,–,–,–
CC(C)C(NC(=O)CN)C(=O)O (stereo not given) (H-Gly-[ξV]-OH),109% (inactive) and 106% (inactive),101% (inactive) and 100% (inactive),104% (inactive) and 84.7% (inactive),106% (inactive),102% (inactive) and 98.9% (inactive),92.6% (inactive) and 88.6% (inactive),104% (inactive) and 102% (inactive),101% (inactive) and 102% (inactive),109% (inactive) and 107% (inactive),104% (inactive) and 94.5% (inactive),–,–,–,–,–,–,–,–
